Screening results deposited in PubChem BioAssay by Sanford-Burnham Center for Chemical Genomics.
Hits are enriched below; roughly 3.9% of the tested compounds scored in any of these assays.
TROY NFkB inh: inhibitors of TROY-dependent NF-kB signaling; inhibition, % at 10 µM; actives 0.98% (n = 360,000); AID 1347056; Q293 LMP1-TROYcd NF-kB luciferase reporter, 4 h;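 active = compounds whose plate-normalised and pattern-corrected inhibition of the luciferase reporter signal at the single screening dose is 50% or more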
CF NFkB inh: inhibitors of cystic fibrosis induced NF-kB; KKLEB NF-kB-GFP reporter, PAF-induced, GFP fluorescence overnight; inhibition, % at 5 µM; actives 0.86% (n = 360,000); AID 588850;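 active = at least 50% inhibition at 5 µM, scaled per plate between neutral and stimulator controls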;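 also: PAF is a Pseudomonas aeruginosa culture filtrate used as stimulus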
TWEAK-Fn14 inh: blocks TWEAK-Fn14 interaction in a reporter cell assay; actives 2% (n = 360,000); TWEAK-stimulated Fn14 reporter cells, luciferase luminescence, 8 h; inhibition, % at 10 µM; in the data active = inhibition above about 50%
KKLEB cytotox: CF airway cell cytotoxicity counter-screen; KKLEB CF airway cells viability, ATPlite luminescence, overnight; hits give low values; cells stimulated with P. aeruginosa culture filtrate; activity change (cytotoxicity), % at 5 µM; actives 0.36% (n = 360,000); AID 602141;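 active = corrected activity change at or below -50% at 5 µM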
HIF-2a block: inhibitors of HIF-2a; 786-0 RCC cells HIF-2a reporter, luciferase luminescence, overnight; inhibition, % at 18.8 µM; actives 0.72% (n = 360,000); AID 624352;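 active = inhibition of the luminescence signal of 40% or more relative to plate controls, in a single-dose primary screen at 18.75 µM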
Peg3 prom inh-1: inhibitors of Peg3 promoter. HeLa PEG-Prom luciferase reporter, luminescence, overnight. actives 1.7% (n = 360,000). inhibition, % at 20 µM;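 active = inhibition of at least 50% at 20 µM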
Peg3 prom inh-2: confirmation of Peg3 promoter inhibitors; shares compounds with Peg3 prom inh-1; HeLa PEG-Prom luciferase reporter, luminescence, overnight; inhibition, % at 20 µM; actives 84% (n = 1,300);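 active = at 20 µM dose, 40% or more inhibition averaged across four replicates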
Hits are given with their value; i = inactive; nt = no result shown.

SMILES	TROY NFkB inh	CF NFkB inh	TWEAK-Fn14 inh	KKLEB cytotox	HIF-2a block	Peg3 prom inh-1	Peg3 prom inh-2
O=C(NCC1CCN(Cc2ccc(F)cc2)CC1)C1CCCN(c2ncnc3c2nc2n3CCCCC2)C1 (stereo unspecified)	i	i	i	i	i	i	nt
COc1ccc(-c2cc(C(F)(F)F)nc(SCC(=O)N3CCOCC3)n2)cc1OC	i	i	i	i	i	i	nt
Cc1ccc(-c2nc3c4ccccc4ccn3c2Cc2ccccc2)cc1	i	i	i	i	i	i	nt
COc1cccc(-c2cnc(C(O)c3cccc(OC)c3)[nH]2)c1 (stereo unspecified)	i	i	i	i	i	i	nt
O=C(Nc1ccc(N2CCCC2)cc1)c1ccc([N+](=O)[O-])cc1Cl	i	i	i	i	i	i	nt
Oc1cccc(C(Nc2nccs2)c2ccc3cccnc3c2O)c1 (stereo unspecified)	i	i	i	i	i	55.7	85.5
CNC(=S)Nc1ccc(-c2nc3ccc(C)cc3s2)cc1	i	i	i	i	i	i	nt
O=S(=O)(N[C@H]1C[C@@H](NS(=O)(=O)OCC(Cl)(Cl)Cl)C2CCCCC21)OCC(Cl)(Cl)Cl (stereo partly specified)	i	i	i	i	i	60.9	83.7
CC[C@]12c3[nH]c4ccc(OC)cc4c3CCN1C(=O)C(CC(=O)NCC13CC4CC(CC(C4)C1)C3)C[C@@H]2C(=O)N1CCN(C(=O)c2ccco2)CC1 (stereo partly specified)	i	i	i	i	i	i	nt
Cc1ccc(C(=O)NC(=S)NNS(=O)(=O)c2ccccc2)cc1	i	i	i	i	i	i	nt
CN(Cc1ccccc1)C(=O)c1ccc(Nc2nc(C(N)Cc3ccccc3)cs2)nc1 (stereo unspecified)	i	i	i	i	i	93	90
O=C(C=Cc1ccccn1)c1ccccc1	i	i	82	i	i	101	87
COc1ccc(N(Cc2cc3cc(OC)ccc3[nH]c2=O)S(=O)(=O)c2ccc(NC(C)=O)cc2)cc1	i	80	i	-101	i	62	61
COc1cc(CN2CCC(C(=O)NCCC(C)C)CC2)ccc1OCc1ccccc1	i	i	i	i	i	i	nt
NC(=O)CC(NC(=O)Cc1cccc2ccccc12)c1ccc(NCCOc2ccccc2)c([N+](=O)[O-])c1 (stereo unspecified)	i	i	i	i	i	54	i
Cc1ccc(S(=O)(=O)N2CCC(C(=O)OCC(=O)N3CCCC3=O)CC2)cc1C	i	i	i	i	i	i	nt
COc1ccc(-c2cc(C(=O)N(C)CC(=O)Nc3ccccc3Br)c3ccccc3n2)cc1OC	i	i	i	i	i	54	i
COc1ccc(-c2cc(C(=O)Nc3sc4c(c3C#N)CCCC4)c3ccccc3n2)cc1	i	i	i	i	i	i	nt
COC1CC(C)C(OC)c2cc(O)cc(c2O)NC(=O)C(C)=CC=CC(C)C(OC(N)=O)C(C)=CC(C)C1OC (stereo unspecified)	i	i	i	i	i	57	48
CCC(C)NS(=O)(=O)c1ccc(N)cc1 (stereo unspecified)	i	i	i	i	i	i	nt
Cc1cccc(NC(=O)CSc2nc3ccccc3c3nc(CCc4c(C)n[nH]c4C)nn23)c1	i	i	60	i	i	57	58
O=C(/C=C/Nc1ccccc1Br)c1ccccn1	84	i	104	i	85	90	87
COc1cc2c(cc1CNC[C@H]1O[C@@H](n3ccc(N)nc3=O)[C@H](O)[C@@H]1O)OCO2	i	i	i	i	i	i	nt
c1ccc(Nc2ccccc2)cc1	i	i	i	i	i	i	nt
COC(=O)Cn1c2[n+](c3ccccc31)CC(O)CS2 (stereo unspecified)	i	i	i	i	i	i	nt
SMILES	TROY NFkB inh	CF NFkB inh	TWEAK-Fn14 inh	KKLEB cytotox	HIF-2a block	Peg3 prom inh-1	Peg3 prom inh-2
COc1cccc(N2CCN(CC(=O)Nc3ccccc3C(=O)NCc3ccccc3)CC2)c1	i	i	i	i	i	57	51
CCOc1ccc(C2CC(c3ccc(F)cc3)n3ncnc3N2)cc1 (stereo unspecified)	i	i	i	i	i	i	nt
CC1CCN(c2ccc(-c3cccs3)nn2)CC1	66	i	105	-81	78	82	78
Cc1ccc(-c2nc3ncccc3o2)cc1NC(=O)Cc1ccc(Cl)cc1	i	i	i	i	i	51.1	i
O=c1oc2ccccc2cc1-c1cn2cccnc2n1	i	i	i	i	i	i	nt
Cc1ccc(/C=C2\SC(=S)N(CCCC(=O)NC3CCCC3)C2=O)cc1	i	i	i	i	74	54	49
CC(NNC(=S)N1CCN(c2ccccn2)CC1)c1nccc2ccccc12 (stereo unspecified)	i	i	i	i	52	92	87
COc1ccc(CCNc2ccc(C(CC(N)=O)NC(=O)c3ccc(Br)cc3)cc2[N+](=O)[O-])cc1 (stereo unspecified)	i	i	i	i	i	69	i
CCN1C/C(=C/c2ccc(N3CCOCC3)cc2)C(=O)/C(=C/c2ccc(N3CCOCC3)cc2)C1	i	i	i	i	93	101	97
CN1CCC(N(C)C(=O)/C=C/c2cn(-c3ccccc3)nc2-c2cccs2)CC1	i	i	i	i	i	77	93
Cc1cc(-c2cc(NC=O)c3ncc(-c4cccc(C(=O)NCCN(C)C)c4)n3c2)cc(C)c1O	i	i	i	i	i	i	nt
CCOc1cccc(-c2c(C(=O)N/N=C(\C)c3ccccn3)nnn2-c2nonc2N)c1	i	i	i	i	i	74	64
O=C1NC[C@@H](CCCCN2C[C@H](Cc3ccccc3)N(CCC3CCCCC3)C(=O)C2=O)N(CCc2ccccc2)C1=O	i	nt	i	nt	i	nt	nt
O=C(/C=C/c1ccccc1[N+](=O)[O-])OCC(=O)c1ccccc1	i	i	i	i	i	i	nt
CC1CC(C)CN(C(=O)Nc2ccc(Br)cc2)C1 (stereo unspecified)	i	i	i	i	i	i	nt
COc1ccc(-n2cc(-c3ccccc3)c3c(N4CCOCC4)ncnc32)cc1	i	94	i	-100	i	61	68
COc1ccc(Br)cc1CN(C)C(=O)c1cc(Cl)c2c(c1)OCCO2	i	i	i	i	i	i	nt
C=C(C)CN1CCN(c2c(CCC#N)c(C)c(C#N)c3nc4ccccc4n23)CC1	i	i	i	i	i	82.5	40.9
CC(C)CC(=NNC(=O)c1ccncc1)c1cc(Cl)ccc1O	i	i	i	i	i	63.6	73.4
CCCCN(C)C(=O)Cn1nc(Cc2ccncc2)c2ccccc2c1=O	i	i	i	i	i	i	nt
CCN1C=CC(=C2C(=O)c3ccccc3C2=O)C=C1	68	i	101	i	87	97	90
COc1cccc(-c2nc(NCc3cccnc3)c3ccccc3n2)c1O	i	i	i	i	i	i	nt
COc1ccccc1C(=O)NNC(=O)C1CCN(C(=O)OC(C)(C)C)CC1	i	i	i	i	i	i	nt
Cc1cc(C)c2c(N)c(C(=O)Nc3ncc(C)s3)sc2n1	i	i	79	-69	87	101	89
Cc1ccc(NC(=O)c2ccc(Cl)c(S(=O)(=O)N3CCCCC3)c2)nc1	i	i	i	i	i	i	nt
CN(C)C(=O)c1ccc(NC(=O)c2ccccc2Sc2ccccc2C#N)cc1	i	i	i	i	i	i	nt
